One may read the inhibition as the change of the read-out against control, counted positive when it falls.

Here are results for 21 compounds from PubChem BioAssay.

Assay [1] can be described thus: antimalarial activity against Dd2 strain (AID 2302;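 active means growth inhibition above 50% at the single 2 µM test dose, taken to imply half-maximal potency below 2 µM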;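 further: 0% = DMSO untreated growth and 100% = chloroquine plus artemisinin killed control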). The conditions noted are these: P. falciparum Dd2 in RBCs, LDH growth readout, 72 h; at 2 µM; active compounds read high.
The nature of assay [2]: human hepatoma cell viability loss – ATP luminescence, cytotoxicity control for P. falciparum antimalarial project, primary screen (AID 2303;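 active means inhibition above 50%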;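 further: 0% = DMSO wells and 100% = digitonin-killed cells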). The conditions noted are these: HepG2 viability, 24-48 h, at 10 µM, active compounds read high.
Assay [3] has as its target L-lactate dehydrogenase (Plasmodium falciparum (isolate CDC / Honduras)) (UniProt Q27743). In words: PfLDH activity inhibition – cell lysate, 3D7 strain, counter-screen for P. falciparum growth inhibition project (AID 2304).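 Further: 0% = vehicle and 100% = reference inhibitor.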 The conditions noted are these: P. falciparum 3D7 crude extract, LDH APAD/NBT absorbance; at 2 µM; active compounds read high.
A short description of assay [4]: inhibition of 3D7 malaria parasite growth – strain 3D7 (AID 2306).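 Further: 0% = DMSO wells and 100% = chloroquine plus artemisinin control wells.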 The conditions noted are these: P. falciparum 3D7 erythrocytic growth, LDH absorbance, 72 h; at 2 µM; active compounds read high.
The target of assay [5] is Calcium-dependent protein kinase 1 (Plasmodium falciparum (isolate 3D7)) (UniProt P62344). Description: PfCDPK1 kinase inhibitors, biochemical, TCAMS library (AID 1159585; cut-off not given, nearly all actives have IC50 up to about 0.98 µM;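 further: inhibitors leave more ATP so luminescence rises with inhibition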). The conditions noted are these: recombinant PfCDPK1, Kinase-Glo ATP depletion luminescence.
For assay [6], the target named is Plasmodium falciparum protein kinase 6 (PK6, PF3D7_1337100) (UniProt Q8IDW1). Description: PfPK6 kinase inhibitors, biochemical, TCAMS library (AID 1159586). The conditions noted are these: recombinant PfPK6, Kinase-Glo ATP depletion luminescence. In general terms: Kinase-Glo reads ATP consumption through a luciferase reaction.
The target in assay [7] is Protein kinase 7 (PK7), Plasmodium falciparum 3D7 (PF3D7_0213400) (UniProt Q7YTF7). In words: inhibition of Plasmodium PK7 catalytic activity – biochemical, TCAMS antimalarial set, Kinase-Glo luminescence (AID 1159587). The conditions noted are these: recombinant PfPK7, Kinase-Glo ATP depletion luminescence.
In assay [8] the target is Calcium-dependent protein kinase 4 (Plasmodium falciparum (isolate 3D7)) (UniProt Q8IBS5). In words: PfCDPK4 kinase inhibitors, biochemical, TCAMS library (AID 1159588; cut-off not given, nearly all actives have IC50 up to about 0.91 µM). The conditions noted are these: recombinant PfCDPK4, Kinase-Glo ATP depletion luminescence.

Unmarked numbers belong to inactive results. For part of these data: Results with a measured potency or affinity are listed apart. The source made the active and inactive calls. Unless noted, how the calls were made is not given here.

Calcium-dependent protein kinase 4 (Plasmodium falciparum (isolate 3D7)), sequence (Q8IBS5 whole entry, looked up): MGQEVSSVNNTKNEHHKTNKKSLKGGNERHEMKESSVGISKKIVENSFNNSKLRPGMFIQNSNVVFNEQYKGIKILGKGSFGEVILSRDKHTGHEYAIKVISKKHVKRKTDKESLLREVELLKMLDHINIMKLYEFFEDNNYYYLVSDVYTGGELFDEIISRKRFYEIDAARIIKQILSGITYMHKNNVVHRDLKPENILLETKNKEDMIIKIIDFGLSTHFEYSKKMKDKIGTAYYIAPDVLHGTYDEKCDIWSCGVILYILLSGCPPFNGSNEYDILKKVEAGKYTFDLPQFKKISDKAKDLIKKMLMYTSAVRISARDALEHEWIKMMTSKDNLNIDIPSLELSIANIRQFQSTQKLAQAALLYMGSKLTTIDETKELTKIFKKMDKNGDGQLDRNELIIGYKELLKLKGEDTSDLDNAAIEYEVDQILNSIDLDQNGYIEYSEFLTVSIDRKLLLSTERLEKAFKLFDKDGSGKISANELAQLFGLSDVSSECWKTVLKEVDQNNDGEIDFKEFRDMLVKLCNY
Calcium-dependent protein kinase 1 (Plasmodium falciparum (isolate 3D7)), sequence (P62344 whole entry, looked up): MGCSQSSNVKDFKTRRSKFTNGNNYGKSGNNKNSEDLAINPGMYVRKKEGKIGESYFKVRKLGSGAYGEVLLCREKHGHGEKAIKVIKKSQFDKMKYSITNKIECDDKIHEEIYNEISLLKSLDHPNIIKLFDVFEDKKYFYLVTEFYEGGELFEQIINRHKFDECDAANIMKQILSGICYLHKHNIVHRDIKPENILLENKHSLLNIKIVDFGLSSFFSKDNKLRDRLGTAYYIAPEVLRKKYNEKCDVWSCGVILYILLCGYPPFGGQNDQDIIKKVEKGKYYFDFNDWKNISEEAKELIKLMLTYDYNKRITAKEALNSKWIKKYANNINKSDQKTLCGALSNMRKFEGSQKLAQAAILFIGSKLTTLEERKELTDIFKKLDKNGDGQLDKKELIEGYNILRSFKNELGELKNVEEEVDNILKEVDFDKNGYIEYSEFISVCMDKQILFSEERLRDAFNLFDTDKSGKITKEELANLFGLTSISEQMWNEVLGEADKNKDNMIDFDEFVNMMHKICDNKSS
Protein kinase 7 (PK7), Plasmodium falciparum 3D7 (PF3D7_0213400), sequence (Q7YTF7 1-343): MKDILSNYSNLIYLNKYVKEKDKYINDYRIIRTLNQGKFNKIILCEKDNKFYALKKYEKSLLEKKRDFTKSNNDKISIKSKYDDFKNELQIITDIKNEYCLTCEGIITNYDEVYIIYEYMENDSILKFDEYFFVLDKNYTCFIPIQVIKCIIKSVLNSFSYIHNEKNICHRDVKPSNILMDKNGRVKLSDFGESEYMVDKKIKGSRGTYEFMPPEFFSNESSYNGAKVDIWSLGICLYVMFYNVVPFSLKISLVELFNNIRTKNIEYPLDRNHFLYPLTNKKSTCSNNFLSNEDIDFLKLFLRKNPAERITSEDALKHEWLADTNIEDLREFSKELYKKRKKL
Plasmodium falciparum protein kinase 6 (PK6, PF3D7_1337100), sequence (Q8IDW1 1-305): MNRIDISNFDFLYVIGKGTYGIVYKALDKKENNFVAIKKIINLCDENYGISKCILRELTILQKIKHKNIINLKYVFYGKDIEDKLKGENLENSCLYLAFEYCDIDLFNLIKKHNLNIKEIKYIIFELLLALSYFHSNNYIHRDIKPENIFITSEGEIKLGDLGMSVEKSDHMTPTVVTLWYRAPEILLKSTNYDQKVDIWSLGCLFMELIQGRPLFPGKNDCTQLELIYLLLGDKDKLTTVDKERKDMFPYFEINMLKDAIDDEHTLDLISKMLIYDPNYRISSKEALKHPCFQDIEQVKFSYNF
L-lactate dehydrogenase (Plasmodium falciparum (isolate CDC / Honduras)), sequence (Q27743 whole entry, looked up): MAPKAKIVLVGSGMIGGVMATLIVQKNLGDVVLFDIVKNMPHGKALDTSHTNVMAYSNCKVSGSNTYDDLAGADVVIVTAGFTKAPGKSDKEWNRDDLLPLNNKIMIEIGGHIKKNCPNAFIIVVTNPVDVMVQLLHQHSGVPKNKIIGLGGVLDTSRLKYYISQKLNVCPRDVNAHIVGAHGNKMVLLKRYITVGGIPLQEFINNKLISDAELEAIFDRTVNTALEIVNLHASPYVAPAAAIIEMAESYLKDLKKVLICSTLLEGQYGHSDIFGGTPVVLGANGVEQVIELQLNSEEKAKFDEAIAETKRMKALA

Regarding `O=C(NCc1cccs1)[C@H](Cc1ccccc1)Nc1ccnc(NCCc2ccc(F)cc2)n1`, the figures for the growth inhibition in assay [1] and in assay [4] were 52% (active) and 85% (active), respectively. Moreover, the inhibition is 1% in assay [2] and -2% in assay [3]. Besides, the outcome in assay [5], in assay [6], in assay [7] and in assay [8] was inactive.
As to `Cc1cccc2[nH]c(-c3cccc(-c4ccc(NC(=O)Nc5ccc(F)c(F)c5F)cc4)c3)nc12`, the growth inhibition in assay [1] is 100% (active); in assay [4] it was 101% (active). The inhibition is 61% (active) in assay [2] and -4% in assay [3]. In addition, the outcome in assay [5], in assay [6], in assay [7] and in assay [8] was inactive.
As for `CC(C)(C)OC(=O)N[C@@H](Cc1ccccc1)C(=O)Nc1cccc(-c2cccc(NC(=O)[C@H](Cc3ccccc3)NC(=O)OC(C)(C)C)c2)c1`, the growth inhibition was 97% (active) in assay [1] and 106% (active) in assay [4]. In addition, the inhibition was 10% in assay [2] and 6% in assay [3]. Besides, the result in assay [5], in assay [6], in assay [7] and in assay [8] was inactive.
`CSc1cccc(NC(=O)Nc2ccc(I)c(OCCN(C)C)c2)c1`: the values for the growth inhibition in assay [1] and in assay [4] were 19% and 97% (active), respectively. For the same compound, the inhibition is 14% in assay [2] and -1% in assay [3]. For the same compound, the outcome in assay [5], in assay [6], in assay [7] and in assay [8] was inactive.
For the compound `Clc1cc(Br)ccc1-c1ccc(CNCC2CCNCC2)o1`, the growth inhibition in assay [1] was 39%; in assay [4], 96% (active). Besides, the inhibition is 100% (active) in assay [2] and 1% in assay [3]. The result in assay [5], in assay [6], in assay [7] and in assay [8] was inactive.
`CCN(CCCN1CCCCC1)c1cc(C)nc(Nc2ccc(Cl)cc2)n1`: the growth inhibition in assay [1] was 82% (active); in assay [4], 101% (active). Further, the inhibition in assay [2] is 23%; in assay [3] it was -2%. For the same compound, the outcome in assay [5], in assay [6], in assay [7] and in assay [8] was inactive.
With `Cc1ccc(-c2ccc3c(c2)C=C(C(=O)NC2CCN(CCNC(=O)c4cccs4)CC2)CCC3)cc1`, the growth inhibition was 30% in assay [1] and 90% (active) in assay [4]. Further, the inhibition in assay [2] is 27%; in assay [3] it was -1%. The outcome in assay [5], in assay [6], in assay [7] and in assay [8] was inactive.
Regarding `Nc1c2c(nc3ccc(NC(=O)CCCCCc4ccccc4)cc13)CCCC2`, the growth inhibition in assay [1] was 36%; in assay [4], 102% (active). The inhibition in assay [2] is 32%; in assay [3], 4%. The result in assay [5], in assay [6], in assay [7] and in assay [8] was inactive.
As to `COc1cccc(OC)c1CN1CCC(N(C)CCCCCCCCN2CCC(OC(=O)Nc3ccccc3-c3ccccc3)CC2)CC1`, the growth inhibition in assay [1] was 100% (active); in assay [4], 99% (active). Further, the figures for the inhibition in assay [2] and in assay [3] were 100% (active) and 1%, respectively. The result in assay [5], in assay [6], in assay [7] and in assay [8] was inactive.
With `COc1ccc(-c2c(-c3ccc(OCc4ccccc4)cc3O)n[nH]c2C(F)(F)F)cc1`, the growth inhibition in assay [1] is 57% (active); in assay [4] it was 93% (active). Further, the figures for the inhibition in assay [2] and in assay [3] were 49% and 2%, respectively. In addition, the result in assay [5], in assay [6], in assay [7] and in assay [8] was inactive.
On to `O=C(Nc1ccc(Cl)cc1)N[C@H]1CCN(Cc2ccc(OCCCN3CCCCC3)cc2)C1`, for which the growth inhibition in assay [1] was -1%; in assay [4], 103% (active). For the same compound, the inhibition was 29% in assay [2] and -2% in assay [3]. The result in assay [5], in assay [6], in assay [7] and in assay [8] was inactive.
For `CCc1ccc(C2CCN(CCCCNC(=O)c3ccc(-c4ccc(C(F)(F)F)cc4)cc3)CC2)c(OCCO)c1`, the values for the growth inhibition in assay [1] and in assay [4] were 69% (active) and 101% (active), respectively. The inhibition was 82% (active) in assay [2] and -6% in assay [3]. For the same compound, the result in assay [5], in assay [6], in assay [7] and in assay [8] was inactive.
For the compound `COc1nc2c(N3CCN(CCNCc4ccc5c(n4)NC(=O)CS5)CC3)ccnc2cc1F`, the growth inhibition in assay [1] was 96% (active); in assay [4], 101% (active). Besides, the inhibition was 18% in assay [2] and -6% in assay [3]. For the same compound, the result in assay [5], in assay [6], in assay [7] and in assay [8] was inactive.
Regarding `COc1ccc(NC(=O)Nc2ccc(C)c(-c3ccc(C(=O)Nc4ccncc4)cc3)c2)cc1`, the growth inhibition in assay [1] was 50% (active); in assay [4], 99% (active). The inhibition was 39% in assay [2] and 4% in assay [3]. Also, the result in assay [5], in assay [6], in assay [7] and in assay [8] was inactive.
In the case of `Cc1nnsc1C(=O)Nc1cccc(-c2ccc(-c3nc4ccccc4[nH]3)cc2)c1`, the growth inhibition is 58% (active) in assay [1] and 100% (active) in assay [4]. The inhibition in assay [2] was 48%; in assay [3], 0%. Besides, the outcome in assay [5], in assay [6], in assay [7] and in assay [8] was inactive.
Turning to `CCc1cn2c3c(cc(C(=O)N[C@@H](Cc4ccccc4)[C@H](O)CNCc4ccccc4)cc13)N(C)S(=O)(=O)CC2`, the growth inhibition was 99% (active) in assay [1] and 98% (active) in assay [4]. Further, the inhibition in assay [2] is 3%; in assay [3] it was 1%. Moreover, the result in assay [5], in assay [6], in assay [7] and in assay [8] was inactive.
Regarding `CCN(CC)CCN1C(=O)c2oc3ccc(F)cc3c(=O)c2C1c1cccc(Cl)c1` (stereo not drawn), the results for the growth inhibition in assay [1] and in assay [4] were 93% (active) and 99% (active), respectively. The inhibition was -4% in assay [2] and -2% in assay [3]. The result in assay [5], in assay [6], in assay [7] and in assay [8] was inactive.
On to `CCOC(=O)c1c[nH]c2c(sc3cc(OC)ccc32)c1=O`, for which the growth inhibition was 93% (active) in assay [1] and 96% (active) in assay [4]. Further, the inhibition in assay [2] is -6%; in assay [3], 3%. Moreover, the outcome in assay [5], in assay [6], in assay [7] and in assay [8] was inactive.
For the compound `CC(C)(C)C(=O)Nc1ccccc1Oc1ccc(Cl)cc1`, the growth inhibition in assay [1] was 96% (active); in assay [4], 92% (active). The inhibition is 54% (active) in assay [2] and 7% in assay [3]. For the same compound, the outcome in assay [5], in assay [6], in assay [7] and in assay [8] was inactive.
For `Cc1ccc2nc(C)cc(Nc3ccccc3O)c2c1`, the figures for the growth inhibition in assay [1] and in assay [4] were 6% and 96% (active), respectively. The results for the inhibition in assay [2] and in assay [3] were 0% and -3%, respectively. In addition, the outcome in assay [5], in assay [6], in assay [7] and in assay [8] was inactive.
With `CN(C)CCCN1CCN(Cc2ccc(-c3ccc(-c4nc5ccccc5[nH]4)s3)cc2)CC1`, the growth inhibition in assay [1] was 100% (active); in assay [4] it was 102% (active). Further, the values for the inhibition in assay [2] and in assay [3] were 19% and 4%, respectively. Besides, the outcome in assay [5], in assay [6], in assay [7] and in assay [8] was inactive.
